Out of some 370,000 compounds screened, about 2,800 (0.76%) were called active. Cut-off read from the data, not from the text of the source: active = inhibition above about 21%; inactive = the rest. Shown is part of a subset that was picked to be rich in actives.

The target of the test is E3 ubiquitin-protein ligase UHRF1 (Homo sapiens) (UniProt Q96T88). In words: UHRF1 methylated DNA binding inhibitors, primary screen, counter-screen for MBD2 inhibitor project, biochemical, TR-FRET, human UHRF1, single concentration (AID 687016).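 Note: UHRF1 SRA domain binding a hemimethylated CpG hairpin DNA probe; 0% = median of test compound wells and 100% = reference inhibitor.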 The following applies: UHRF1 binding to methylated oligo, at 4.4 µM, hits give high values. (In general: Counterscreens check selectivity or assay interference.)
Sequence of E3 ubiquitin-protein ligase UHRF1 (Homo sapiens) (Q96T88 whole entry, looked up, the tested form may be a part): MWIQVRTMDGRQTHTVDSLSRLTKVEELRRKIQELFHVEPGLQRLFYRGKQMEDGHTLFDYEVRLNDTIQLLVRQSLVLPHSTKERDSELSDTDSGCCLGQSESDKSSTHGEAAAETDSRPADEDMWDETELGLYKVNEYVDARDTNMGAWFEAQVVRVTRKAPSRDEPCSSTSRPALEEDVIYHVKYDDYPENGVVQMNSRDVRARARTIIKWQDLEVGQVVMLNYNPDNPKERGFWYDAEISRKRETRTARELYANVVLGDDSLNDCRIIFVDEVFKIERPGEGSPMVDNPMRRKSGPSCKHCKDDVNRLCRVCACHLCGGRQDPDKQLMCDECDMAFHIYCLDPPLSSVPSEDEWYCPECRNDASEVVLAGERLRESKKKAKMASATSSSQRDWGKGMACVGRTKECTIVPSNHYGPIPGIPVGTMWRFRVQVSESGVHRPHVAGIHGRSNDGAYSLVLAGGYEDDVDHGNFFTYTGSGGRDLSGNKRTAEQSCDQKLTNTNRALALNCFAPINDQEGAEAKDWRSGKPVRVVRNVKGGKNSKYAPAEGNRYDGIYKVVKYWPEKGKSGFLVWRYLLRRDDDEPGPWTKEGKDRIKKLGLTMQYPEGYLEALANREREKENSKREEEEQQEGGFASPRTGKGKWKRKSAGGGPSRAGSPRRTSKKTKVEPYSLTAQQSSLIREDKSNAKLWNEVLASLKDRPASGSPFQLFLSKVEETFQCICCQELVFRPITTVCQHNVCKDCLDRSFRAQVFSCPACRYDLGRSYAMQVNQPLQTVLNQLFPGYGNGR
Consider `COCC(=O)N(C)C[C@H]1Oc2cc(Br)ccc2S(=O)(=O)N([C@H](C)CO)C[C@H]1C`, for which the inhibition (as a rule, the relative decrease from the control value, in per cent) is 0.32% (inactive).
On to `CC1(C)C(=O)Nc2ccccc2N1C(=O)COC(=O)Cn1cnc2ccccc2c1=O`, for which the inhibition was 1.64% (inactive).
The same measure for `CC(C)CNc1cccc2c1S(=O)(=O)N(Cc1cn(Cc3ccccc3C(F)(F)F)nn1)Cc1ccccc1O2`: 1.83% (inactive); for `COc1ccc(S(=O)(=O)N2CCc3ccccc32)cc1C(=O)Nc1cc(S(C)(=O)=O)ccc1Cl`: 21.6% (active); for `COC(=O)C1CN(CCc2ccccc2)CCS(=O)(=O)N1Cc1ccc(F)cc1` (centres undefined): 2.78% (inactive).
Consider `COc1cccc(CNC(=O)C2CCCN(c3nc4ccccc4o3)C2)c1OC` (centres undefined), for which the inhibition was 3.57% (inactive).
Regarding `Cc1ccc(-n2c(SCC(=O)Nc3ccc(S(=O)(=O)Nc4nccs4)cc3)nnc2-c2cccnc2)cc1`, the inhibition was 3.04% (inactive).
With `COC(=O)[C@]12C[C@H](CC(=O)NCc3cccs3)C(=O)N(CCc3ccc(OC)c(OC)c3)C1=C[C@H](C(C)C)O[C@@H]2C1CC1`, the inhibition was -0.69% (inactive).
Regarding `Cc1nn(-c2ccccc2)c(-n2cccc2)c1C(=O)O`, the inhibition was 1.78% (inactive).
The same measure for `COc1ccccc1Cc1c(-c2ccc(F)cc2)nc2ccc(C)cn12`: 11.5% (inactive); for `C[C@H]1CN([C@@H](C)CO)S(=O)(=O)c2ccc(Br)cc2O[C@H]1CN(C)C(=O)c1cnccn1`: -0.94% (inactive); for `COC(=O)c1ccc2nc(-c3ccc(OC)c(OC)c3)c(Cc3ccccc3)n2c1`: 14.6% (inactive).
Turning to `O=C(COC(=O)c1cc([N+](=O)[O-])ccc1NCc1ccccc1)NC1CCCCC1`, the inhibition was -2.56% (inactive).
Take `Cc1ccc(-n2c(SCC(=O)Nc3cccc4ccccc34)nnc2-c2ccccn2)cc1`: the inhibition was 0.12% (inactive).
The same measure for `Cc1ccc(C(=O)C2CCN(CC(=O)NCCC(C)C)CC2)cc1`: 9.98% (inactive); for `O=C(COc1cccc(Cl)c1)NCc1ccccc1`: 36% (active).
As to `Cc1cc(/C=N/n2cnnc2)c(C)n1-c1cccc(C(=O)O)c1`, the inhibition was 60% (active).
The same measure for `C=C1C(C(C)C)N(C)C2=NC(c3ccccc3)CC(=O)N12` (centres undefined): -0.97% (inactive).
The same measure for `O=C(c1c[nH]c2ccccc12)N1CCC(Oc2cccnc2)CC1`: -3.48% (inactive); for `COc1cccc(NC(=O)c2cc(S(=O)(=O)N3CCc4ccccc43)cn2C)c1`: -1% (inactive).
The same measure for `O=C(C1CCN(S(=O)(=O)c2ccccc2)CC1)N1CCN(C2CCCCC2)CC1`: -0.54% (inactive); for `COC(=O)c1nc(NC(=O)c2ccc(C(C)(C)C)cc2)n[nH]1`: 87.5% (active).
As to `COc1ccc2c(c1)c(=Cc1ccc(N(C)C)cc1)c1cc(-c3ccccc3)[n+](C)n12`, the inhibition is 57.8% (active).
As to `O=C(NCc1ccc(Cl)cc1)C1CCCN(c2nc3ccccc3o2)C1` (centres undefined), the inhibition is 2.81% (inactive).
Turning to `Cn1nccc1/C=N\NC(=O)c1ccc(Cl)cc1`, the inhibition is 4.97% (inactive).
The same measure for `O=C(OC12CCCN(C1)/C(=C/c1cccnc1)C2)C1CCCC1` (centres undefined): -1.46% (inactive); for `O=C(NCc1ccc(Cl)cc1)NCc1ccc(Cl)cc1`: 24.9% (active).
In the case of `CCc1nc2ccccc2n(CCOCCOCCn2c(=O)c(CC)nc3ccccc32)c1=O`, the inhibition was 0.72% (inactive).
For `O=C(NC1CCCCN(Cc2cccc(C(F)(F)F)c2)C1=O)c1ccccc1I` (centres undefined), the inhibition is -2.03% (inactive).
For `O=C(CSc1nnc(COc2ccccc2)n1-c1ccc(Cl)cc1)Nc1ccc2c(c1)OCO2`, the inhibition was 1.16% (inactive).
Regarding `O=C(NCCCc1ccccc1)C(=O)c1c[nH]c2ccccc12`, the inhibition was -1.59% (inactive).
As to `O=C(CSc1nnc(-c2ccccc2)n1Cc1ccco1)Nc1ccccc1-c1ccccc1`, the inhibition is -1.14% (inactive).
For `Clc1ccc(-n2c(SC/C=C/c3ccccc3)nnc2-c2ccco2)cc1`, the inhibition was 0.89% (inactive).
The same measure for `COc1ccc(Cn2c(=O)cc(C)[nH]c2=S)cc1`: 48.1% (active); for `COc1cc(/C=C/C(=O)n2cnc3ccccc32)cc(OC)c1OC`: 1.6% (inactive); for `CCCCCN1CCCCC(NC(=O)C(C)CCC)C1=O` (centres undefined): -0.32% (inactive).
The same measure for `O=C(COC(=O)Cc1ccc([N+](=O)[O-])cc1)NC1CCCCCC1`: 45.9% (active).
The same measure for `COc1cccc(N(C)C(=O)[C@@H](C)[C@@H](O)c2ccc3ccccc3c2)c1`: -1.4% (inactive); for `CC(C)(C)c1ccc(CSc2nnc(-c3cccs3)o2)cc1`: -2.34% (inactive).
As for `COc1ccc(CCNC(=O)CSc2nc3c([nH]2)c(=O)n(C)c(=O)n3C)cc1`, the inhibition was -0.65% (inactive).
The same measure for `Cc1ccccc1CN1CCCCC(NC(=O)Nc2ccccc2F)C1=O` (centres undefined): -1.71% (inactive).
The same measure for `CC(NC(=S)NC1CCCCC1)C(c1ccccc1)N1CCOCC1` (centres undefined): 0.56% (inactive); for `Cc1ccc(NC(=O)OCc2cncs2)cc1`: 49.5% (active); for `CCCCCCN1CCS(=O)(=O)N(Cc2ccc(C(F)(F)F)cc2)C(C(=O)OC)C1` (centres undefined): -2.34% (inactive).
The same measure for `O=C(CSc1nc2ccccc2nc1N1CCCCC1)N1CCN(S(=O)(=O)c2cccc([N+](=O)[O-])c2)CC1`: -2.11% (inactive); for `CCN(Cc1ccncc1)C(=O)CCc1ccccc1`: -1.14% (inactive).
With `Fc1cccc(Cc2c(-c3ccc(Cl)cc3)nc3ccc(Cl)cn23)c1`, the inhibition is 26.5% (active).
Regarding `COc1ccc(CCNc2nc(C)cc(C)n2)cc1OC`, the inhibition is -1.42% (inactive).
The same measure for `CC(C)CNS(=O)(=O)CC1NCCc2ccccc21` (centres undefined): 1.66% (inactive); for `CCC(C)C(=O)Nc1cc([N+](=O)[O-])ccc1Cl` (centres undefined): -0.24% (inactive).
The same measure for `CC(C)N1CCCCC(NC(=O)c2ccc3ccccc3c2)C1=O` (centres undefined): -2.66% (inactive).
For the molecule `COc1nc(Oc2ccc(=O)n(C)n2)nc(N(C)C)n1`, the inhibition was -0.4% (inactive).
Take `CC(C)c1ccc(C2C(C#N)=C(N)Oc3c2oc(CO)cc3=O)cc1` (centres undefined): the inhibition was -3.69% (inactive).
The same measure for `C[C@H]1Cn2cnc(C(=O)N[C@H](C)c3ccccc3)c2C(=O)N1`: 11.2% (inactive).

The values above are taken from PubChem BioAssay AID687016 (The Scripps Research Institute Molecular Screening Center, 2013).
